KB-3-1 cytotox = kills parental KB-3-1 adenocarcinoma cells; Potency, µM (series often up to 46.1 µM), usual class: cytotoxic; KB-3-1 viability, CellTiter-Glo ATP luminescence, 72 h; 400,000 tested, 1.4% active; further: nearly all actives have a fitted effect of over 60% in size
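Screening of KB-3-1 cells (DMEM, 10% FBS, phenol-red free) ran from lowest to highest compound concentration; after 72 h at 37 °C viability was read luminescently and curves fitted.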
ELG1 repair inh = inhibitors of ELG1-dependent DNA repair in HEK293T cells | HEK293T ELG1-luciferase reporter, luminescence, 16 h; DNA damage induced by 5-fluorouridine | Potency, µM (doses to about 46.1 µM), hits mostly inhibitors | 330,000 tested, 2.3% active | AID 504467; further: nearly all actives have a fitted effect of over 55% in size
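5-Fluorouridine DNA damage + compound/DMSO, 2,000 cells/well, 16 h, 37 °C/5% CO2. ONE-Glo, 30 min RT, luminescence. Readout = decrease in reporter signal.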
SW480 rerep = DNA re-replication induction in SW480 cells; SW480 DNA re-replication, Hoechst DNA content imaging, 48 h; Potency, µM (titrated, usually from 46.1 µM), hits mostly activators; 340,000 tested, 1.8% active; further: nearly all actives have a fitted effect of over 55% in size
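Readout is total intensity of Hoechst-stained nuclei, excited at 405 nm and collected at 500-530 nm. Compound treatment lasted 48 hr at 37 C in 5% CO2 before staining.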
MCF10A rereplic = inducers of DNA re-replication in MCF 10A breast cells | 350,000 tested, 2.9% active | Potency, µM (highest dose often 46.1 µM), actives largely listed as activators | MCF 10A DNA re-replication, Hoechst nuclear intensity, 48 h; further: nearly all actives have a fitted effect of over 50% in size
KB-V1 MDR tox = kills drug-selected multidrug resistant KB-V1 cells; AID 1347076; 400,000 tested, 3.4% active; Potency, µM (titrated, usually from 46.1 µM), hits mostly cytotoxic; KB-V1 MDR cells viability, CellTiter-Glo, 72 h; further: nearly all actives have a fitted effect of over 60% in size
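Cytotoxicity toward P-gp-expressing KB-V1 cells was determined as loss of CellTiter-Glo luminescence after 72 h at 37 degrees C. Compounds were tested in quantitative HTS format across a concentration range, with curves fitted to normalized data.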
Numbers stand for hits; . = inactive; ? = inconclusive; / = no result shown; [ ] = remark or other dose. Rows were chosen to be rich in hits. Some 8.1% of all compounds tested hit in one or more screens of this group. The call rests on the fitted dose curve; in most records, active means well fitted curve in the direction sought with a large enough effect; inconclusive means small, poorly fitted or top-dose-only effect, or another doubt; inactive means no such curve, though single readings can be large; an effect the other way counts as inactive or inconclusive.

SMILES	KB-3-1 cytotox	ELG1 repair inh	SW480 rerep	MCF10A rereplic	KB-V1 MDR tox
COc1ccc(/C=C(\NC(=O)c2cccs2)C(=O)NCc2ccco2)cc1OC	.	.	.	.	.
C=CCn1c(SCC(=O)NCC2CCCO2)nnc1-c1ccccc1 (centres undefined)	.	.	.	?	.
COc1ccc(/C=N\NC(=O)c2ccccc2[N+](=O)[O-])cc1COc1c(F)c(F)c(F)c(F)c1F	.	?	.	?	.
COc1cccc(CNc2nc(NC(C)C)nc3ccsc23)c1OC	.	/	/	/	.
CCCn1c(-c2nonc2N)nc2ccccc21	.	16µM	.	.	.
O=C1CCCC2=C1C(c1ccc(O)c(O)c1)c1c(ccc3ncccc13)N2 (centres undefined)	.	?	.	.	.
CCn1c(SCC(=O)Nc2ccc3c(c2)OCO3)nc2ccccc21	.	?	.	.	?
CCOC(=O)N1CCC(NC(=O)c2cc3c(-c4ccc(OC)c(OC)c4)nn(C)c3s2)CC1	.	7.31µM	.	?	?
CCOCCc1nnc(NC(=O)CCS(=O)(=O)c2ccccc2)s1	.	.	?	20.6µM	.
COc1ccc(Nc2cc(C)nc3ncnn23)cc1	.	/	.	?	.
COC(=O)Nc1sc2c(c1C(N)=O)CCCC2	.	/	/	/	.
O=C(c1ccc(S(=O)(=O)Cc2ccccc2Cl)c([N+](=O)[O-])c1)N1CCN(c2ccccn2)CC1	.	?	?	?	.
COc1cccc(-c2noc(-c3ccc(Cl)nc3)n2)c1	.	?	?	.	.
CCOC(=O)c1sc(=S)n(C)c1NC(=O)c1cccc(Br)c1	?	13µM	.	?	.
Clc1ccc(CNc2ncccn2)cc1	.	?	.	.	?
Cc1cc(C)n(-c2ccc(NC(=O)C3CCN(Cc4cnc(C)s4)CC3)cc2)n1	.	.	.	?	?
Cn1c(=O)[nH]c(=O)c2c1nc(N1CCCCC1)n2CCCSc1nnnn1-c1ccccc1	.	?	.	.	9.2µM
O=C1c2cccc3cccc(c23)C(=O)N1c1ccccn1	.	.	.	.	.
CCCn1nnc(NC(=O)C(C)Oc2ccc(Cl)cc2Cl)n1 (centres undefined)	.	.	.	.	?
CCCc1ccc(OCCNC(=O)CC)cc1	.	.	.	.	.
CC(/C=N/NC(=O)c1cc(-c2ccncc2)nc2ccccc12)=C\c1ccco1	?	?	0.92µM	?	1.46µM
CCc1ccc2oc(C(=O)NCc3ccncc3)c(C)c2c1	?	?	.	.	12µM
COC(=O)c1ccc(OCC(O)CN2CCc3cc(OC)c(OC)cc3C2c2ccccc2)cc1 (centres undefined)	.	?	.	20.6µM	.
CCOC(=O)[C@]12CCCC=C1N(CCC1=CCCCC1)C(=O)[C@H](CC(=O)NCc1ccc(C)o1)C2	.	/	/	/	?
O=C(NCCOc1ccccc1)c1cc(C(=O)NCCOc2ccccc2)cc([N+](=O)[O-])c1	?	?	?	.	3.66µM
SMILES	KB-3-1 cytotox	ELG1 repair inh	SW480 rerep	MCF10A rereplic	KB-V1 MDR tox
COCCN(C(=O)Cc1cccs1)C(C(=O)NCc1ccc(OC)cc1)c1ccc(C)cc1 (centres undefined)	.	?	.	.	?
S=C(NN=C1CCCCCC1)Nc1ccc(Cl)cc1	.	.	.	?	.
Oc1[nH]c2c(Cl)cc(Cl)cc2c1N=NC(=S)NCC1CCCO1 (centres undefined)	5.8µM	?	.	.	?
COc1ccccc1OCCn1cc(/C=C(\C#N)C(=O)NCc2ccco2)c2ccccc21	.	?	.	.	3.7µM
O=C(NNC(=S)NC(=O)c1ccco1)c1ccc(NC(=O)c2ccccc2)cc1	?	14.6µM	?	.	?
COc1ccc(C2CC(C(F)(F)F)n3nc(C(=O)NCc4c(C)nn(C)c4C)c(Cl)c3N2)cc1 (centres undefined)	?	?	.	.	6.51µM
COc1ccc(OC)c(C2CC(=O)c3c([nH]c(C(=O)OC(C)C)c3C)C2)c1 (centres undefined)	0.461µM	?	3.66µM	?	0.517µM
CC(C)N1CCc2c(sc(NC(=O)c3ccc(S(=O)(=O)N4CCCCC4C)cc3)c2C(N)=O)C1 (centres undefined)	.	.	21µM	?	.
Cc1ccc(S(=O)(=O)CC(=O)Nc2ccc(F)c(F)c2F)cc1	.	.	.	.	.
Cc1ccc(NC(=O)[C@H]2O[C@@H]3OC(C)(C)O[C@@H]3[C@H]3OC(C)(C)O[C@H]32)cc1F	.	/	/	/	.
COc1ccc2cc(C#N)c(SCC(=O)Nc3nonc3C)nc2c1	.	.	?	.	.
O=C1S/C(=C\c2ccc(O)c([N+](=O)[O-])c2)C(=O)N1Cc1cccc([N+](=O)[O-])c1	.	?	.	?	?
c1ccc2c(CN3CCOCC3)c3ccccc3c(CN3CCOCC3)c2c1	.	.	.	.	.
CSc1ccc(CCNC(=O)c2c(C)nn(-c3ccc(F)cc3)c2-n2cccc2)cc1	3.3µM	/	/	/	5.8µM
CC1(C)Cc2c(c(N3CCOCC3)nc3sc4c(NCCN)ncnc4c23)CO1	.	/	?	?	?
Cc1ccsc1/C=C/c1ccc2cccc(O)c2n1	?	?	?	?	13µM
COc1ccc(CC(=O)NCC(c2ccc(OC)cc2)N(C)C)cc1 (centres undefined)	.	.	?	3.3µM	.
C/C(=N/NC(=O)c1ccc(C(C)(C)C)cc1)c1ccccn1	2.6µM	/	?	?	?
Cc1nc(NCc2ccccc2)c2cc[nH]c2n1	.	.	.	.	.
COCCNc1nc(NCc2cc(-c3ccc(OC)cc3)no2)c2sccc2n1	?	/	/	/	18µM
COc1ccc(NCC(=O)Nc2ccc(Cl)cc2C)c(OC)c1	.	.	16µM	.	.
Cn1cc(S(=O)(=O)c2ccc(Cl)cc2)c(=O)c2cc(F)c(N3CCCC3)cc21	.	/	/	/	.
Cc1ccc(S(=O)(=O)NCC(=O)NCC(=O)OCc2c(F)cccc2Cl)cc1	.	.	18µM	.	.
COCCNC(=O)C(=O)Nc1ccc2c(c1)N(S(=O)(=O)c1cccs1)CCC2	?	.	2.6µM	?	?
CC(=O)Nc1ccc(S(=O)(=O)N2CCN(S(=O)(=O)c3ccccc3)CC2)cc1	.	.	.	.	.
SMILES	KB-3-1 cytotox	ELG1 repair inh	SW480 rerep	MCF10A rereplic	KB-V1 MDR tox
CCCN1CCC(NC(=S)Nc2ccc([N+](=O)[O-])cc2)CC1	.	.	.	.	.
COc1cc(/C=N\NC(=O)c2ccc(Cl)cc2)ccc1Oc1ccc([N+](=O)[O-])cn1	.	?	.	.	.
COc1ccc(NC(=O)C2(C)CCCN(C(C)C)C2)cc1F (centres undefined)	.	/	/	/	.
O=S(=O)(c1ccccc1)N(c1ccccc1)S(=O)(=O)c1ccccc1	?	/	.	.	9.2µM
CC(=O)c1ccc(NC(=O)CSc2nc(C3CCCC3)nc3c2c(=O)n(C)c(=O)n3C)cc1	.	/	/	/	.
Cc1cc(C)nc(SCC(=O)Nc2ncc(Cc3cccc(Cl)c3)s2)n1	.	.	.	?	4.6µM
